In publication PMC7862700, “An all-to-all approach to the identification of sequence-specific readers for epigenetic DNA modifications on cytosine”:

Columns and labels:
Experiment in all cases: DAPPL (digital affinity profiling via proximity ligation, sequencing); 10 mM Tris-HCl pH 7.5, 50 mM NaCl, 1 mM DTT, 4% glycerol, room temperature, 30 min; GST-TFs on glutathione beads, 16-mer random dsDNA library, 0.1% formaldehyde crosslink after washing; high values mean tight binding
Settings in all cases: protein: recombinant; tags: N-terminal GST; dsDNA, one strand shown
FLI1 = target: T1, FLI1 (Homo sapiens, UniProt Q01543 1-452)
T1 sequence: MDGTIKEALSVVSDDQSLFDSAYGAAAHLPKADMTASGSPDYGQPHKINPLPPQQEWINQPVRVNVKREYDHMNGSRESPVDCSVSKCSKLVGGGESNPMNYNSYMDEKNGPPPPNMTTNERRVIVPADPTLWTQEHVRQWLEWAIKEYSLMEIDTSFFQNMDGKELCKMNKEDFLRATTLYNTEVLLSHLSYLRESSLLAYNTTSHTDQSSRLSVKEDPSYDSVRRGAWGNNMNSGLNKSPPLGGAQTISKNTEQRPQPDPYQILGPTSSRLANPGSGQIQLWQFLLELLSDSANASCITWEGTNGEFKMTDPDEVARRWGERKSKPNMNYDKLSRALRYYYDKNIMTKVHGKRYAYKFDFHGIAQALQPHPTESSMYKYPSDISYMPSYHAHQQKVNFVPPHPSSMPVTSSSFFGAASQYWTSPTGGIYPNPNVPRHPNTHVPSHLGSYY
Outline: (§1)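 The binding signal reported is, for every hexamer, its read frequency for a factor over its read frequency for the tag-only sample. Reads came from pools of yeast-expressed, GST-fused human transcription factors on glutathione beads, barcoded with DNA and mixed with that sample, which were incubated with 200 nmole of a random double-stranded 16-mer DNA library in Tris/NaCl/DTT/glycerol buffer at room temperature for 30 min. After washing, the pools were crosslinked with 0.1% formaldehyde, proximity-ligated with BsaI/T4 ligase for 1 h at 37 °C, PCR-amplified and sequenced on an Illumina NextSeq500.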

ELK1 = target: T2, ELK1 (Homo sapiens, UniProt P19419 1-428)
T2 sequence: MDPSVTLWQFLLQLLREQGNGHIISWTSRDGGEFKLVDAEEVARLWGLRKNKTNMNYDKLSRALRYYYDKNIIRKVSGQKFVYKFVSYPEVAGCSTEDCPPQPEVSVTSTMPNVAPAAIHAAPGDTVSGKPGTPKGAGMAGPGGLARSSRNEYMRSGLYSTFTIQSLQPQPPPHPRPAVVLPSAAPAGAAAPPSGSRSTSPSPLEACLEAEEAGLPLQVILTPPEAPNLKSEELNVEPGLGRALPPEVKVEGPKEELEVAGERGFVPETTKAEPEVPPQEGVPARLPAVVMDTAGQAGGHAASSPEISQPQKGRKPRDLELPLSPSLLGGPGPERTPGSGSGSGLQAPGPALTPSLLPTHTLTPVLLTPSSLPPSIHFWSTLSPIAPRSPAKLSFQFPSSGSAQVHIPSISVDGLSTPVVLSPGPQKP
Outline: as §1

GABPA = target: T3, GABPA (Homo sapiens, UniProt Q06546 1-454)
T3 sequence: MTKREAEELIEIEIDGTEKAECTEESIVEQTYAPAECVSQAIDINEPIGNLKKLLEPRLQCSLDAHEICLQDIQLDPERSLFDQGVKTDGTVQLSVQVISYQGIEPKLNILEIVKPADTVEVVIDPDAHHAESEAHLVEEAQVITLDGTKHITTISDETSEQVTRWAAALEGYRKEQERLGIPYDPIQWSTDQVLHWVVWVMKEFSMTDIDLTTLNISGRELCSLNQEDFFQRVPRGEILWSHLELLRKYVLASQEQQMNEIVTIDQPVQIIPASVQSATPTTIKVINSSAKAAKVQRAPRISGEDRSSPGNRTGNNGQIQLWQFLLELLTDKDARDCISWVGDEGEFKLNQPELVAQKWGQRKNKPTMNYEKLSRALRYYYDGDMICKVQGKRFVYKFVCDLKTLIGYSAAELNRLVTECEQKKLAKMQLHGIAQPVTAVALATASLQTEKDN
Outline: as §1

ERG = target: T4, ERG (Homo sapiens, UniProt P11308 1-479)
T4 sequence: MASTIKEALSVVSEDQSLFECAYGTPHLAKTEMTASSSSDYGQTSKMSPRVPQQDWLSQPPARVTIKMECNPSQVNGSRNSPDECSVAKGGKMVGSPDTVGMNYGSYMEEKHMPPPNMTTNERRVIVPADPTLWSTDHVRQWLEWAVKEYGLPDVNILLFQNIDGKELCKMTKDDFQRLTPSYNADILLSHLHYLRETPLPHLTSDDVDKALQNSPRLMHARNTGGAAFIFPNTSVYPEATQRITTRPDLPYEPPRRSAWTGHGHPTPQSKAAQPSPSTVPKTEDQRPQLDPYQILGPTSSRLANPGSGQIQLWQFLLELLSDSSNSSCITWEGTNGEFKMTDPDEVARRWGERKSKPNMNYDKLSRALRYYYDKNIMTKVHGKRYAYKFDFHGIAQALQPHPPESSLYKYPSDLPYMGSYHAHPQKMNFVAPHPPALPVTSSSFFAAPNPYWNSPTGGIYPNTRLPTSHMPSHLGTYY
Outline: as §1

ELF1 = ELF1 (Homo sapiens, UniProt P32519 1-619)
Outline: as §1

EHF = target: T5, EHF (Homo sapiens, UniProt Q9NZC4 1-300)
T5 sequence: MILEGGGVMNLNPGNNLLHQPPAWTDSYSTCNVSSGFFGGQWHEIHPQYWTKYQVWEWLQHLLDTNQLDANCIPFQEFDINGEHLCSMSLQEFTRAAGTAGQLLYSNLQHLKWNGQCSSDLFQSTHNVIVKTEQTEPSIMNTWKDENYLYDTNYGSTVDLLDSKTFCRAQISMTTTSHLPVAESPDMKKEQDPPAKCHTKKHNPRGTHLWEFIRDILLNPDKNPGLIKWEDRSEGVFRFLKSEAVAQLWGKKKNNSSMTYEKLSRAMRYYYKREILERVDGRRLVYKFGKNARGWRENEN
Outline: as §1

SPI1 = SPI1 (Homo sapiens, UniProt P17947 1-270)
Outline: as §1

SPIB = SPIB (Homo sapiens, UniProt Q01892 1-262)
Outline: as §1

ELK3 = target: T6, ELK3 (Homo sapiens, UniProt P41970 1-407)
T6 sequence: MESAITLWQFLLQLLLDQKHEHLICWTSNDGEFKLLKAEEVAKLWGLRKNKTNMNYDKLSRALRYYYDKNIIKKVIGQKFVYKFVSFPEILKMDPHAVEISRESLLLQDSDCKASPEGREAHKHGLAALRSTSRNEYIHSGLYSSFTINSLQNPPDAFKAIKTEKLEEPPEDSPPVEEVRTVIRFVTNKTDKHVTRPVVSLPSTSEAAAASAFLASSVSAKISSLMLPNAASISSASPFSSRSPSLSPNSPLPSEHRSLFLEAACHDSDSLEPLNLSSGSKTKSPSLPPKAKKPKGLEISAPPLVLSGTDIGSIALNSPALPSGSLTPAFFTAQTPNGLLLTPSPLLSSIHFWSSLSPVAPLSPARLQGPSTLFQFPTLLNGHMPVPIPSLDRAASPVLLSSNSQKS
Outline: as §1

Chain of SPIB (Q01892 whole entry): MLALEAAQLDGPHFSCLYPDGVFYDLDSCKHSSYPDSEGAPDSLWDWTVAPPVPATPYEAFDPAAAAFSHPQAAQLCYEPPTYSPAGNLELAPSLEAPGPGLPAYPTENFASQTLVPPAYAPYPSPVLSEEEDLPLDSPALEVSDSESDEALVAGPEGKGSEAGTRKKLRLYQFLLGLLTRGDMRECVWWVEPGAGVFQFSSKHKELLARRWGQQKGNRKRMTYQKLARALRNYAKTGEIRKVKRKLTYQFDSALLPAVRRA
Chain of ELF1 (P32519 whole entry): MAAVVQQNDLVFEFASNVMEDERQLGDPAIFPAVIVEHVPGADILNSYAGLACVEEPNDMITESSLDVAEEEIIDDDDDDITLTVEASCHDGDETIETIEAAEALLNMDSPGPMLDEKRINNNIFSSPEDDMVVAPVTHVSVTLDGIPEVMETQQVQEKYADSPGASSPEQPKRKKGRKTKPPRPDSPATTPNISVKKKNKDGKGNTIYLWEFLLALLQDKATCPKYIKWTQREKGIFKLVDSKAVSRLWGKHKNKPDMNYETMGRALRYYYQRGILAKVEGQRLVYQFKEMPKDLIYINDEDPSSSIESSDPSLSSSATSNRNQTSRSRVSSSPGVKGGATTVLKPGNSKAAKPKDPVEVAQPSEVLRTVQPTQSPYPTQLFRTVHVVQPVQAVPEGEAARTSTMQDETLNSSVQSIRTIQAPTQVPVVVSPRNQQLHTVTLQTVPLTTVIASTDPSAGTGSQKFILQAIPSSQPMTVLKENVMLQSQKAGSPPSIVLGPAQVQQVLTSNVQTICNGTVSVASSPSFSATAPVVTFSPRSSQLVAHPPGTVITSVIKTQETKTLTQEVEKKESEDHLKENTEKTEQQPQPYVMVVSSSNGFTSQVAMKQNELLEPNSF

Sequence | binding signal (FLI1) | binding signal (ELK1) | binding signal (GABPA) | binding signal (ERG) | binding signal (ELF1) | binding signal (EHF) | binding signal (SPI1) | binding signal (SPIB) | binding signal (ELK3)
CTATGA | 1.03 fold enrichment (6-mer frequency, TF over GST control) | 1.13 fold enrichment (6-mer frequency, TF over GST control) | 1.18 fold enrichment (6-mer frequency, TF over GST control) | 1.06 fold enrichment (6-mer frequency, TF over GST control) | 1.16 fold enrichment (6-mer frequency, TF over GST control) | 1.14 fold enrichment (6-mer frequency, TF over GST control) | 1.03 fold enrichment (6-mer frequency, TF over GST control) | 1.13 fold enrichment (6-mer frequency, TF over GST control) | 1.01 fold enrichment (6-mer frequency, TF over GST control)
GTTACA | 1.15 fold enrichment (6-mer frequency, TF over GST control) | 1.1 fold enrichment (6-mer frequency, TF over GST control) | 1.09 fold enrichment (6-mer frequency, TF over GST control) | 1.13 fold enrichment (6-mer frequency, TF over GST control) | 1.14 fold enrichment (6-mer frequency, TF over GST control) | 1.2 fold enrichment (6-mer frequency, TF over GST control) | 1.11 fold enrichment (6-mer frequency, TF over GST control) | 1.09 fold enrichment (6-mer frequency, TF over GST control) | 1.24 fold enrichment (6-mer frequency, TF over GST control)
CTGCCC | 1.31 fold enrichment (6-mer frequency, TF over GST control) | 1.29 fold enrichment (6-mer frequency, TF over GST control) | 1.29 fold enrichment (6-mer frequency, TF over GST control) | 1.36 fold enrichment (6-mer frequency, TF over GST control) | 1.32 fold enrichment (6-mer frequency, TF over GST control) | 1.46 fold enrichment (6-mer frequency, TF over GST control) | 1.27 fold enrichment (6-mer frequency, TF over GST control) | 1.19 fold enrichment (6-mer frequency, TF over GST control) | 1.1 fold enrichment (6-mer frequency, TF over GST control)
TGTTAC | 1.49 fold enrichment (6-mer frequency, TF over GST control) | 1.55 fold enrichment (6-mer frequency, TF over GST control) | 1.39 fold enrichment (6-mer frequency, TF over GST control) | 1.49 fold enrichment (6-mer frequency, TF over GST control) | 1.43 fold enrichment (6-mer frequency, TF over GST control) | 1.53 fold enrichment (6-mer frequency, TF over GST control) | 1.36 fold enrichment (6-mer frequency, TF over GST control) | 1.43 fold enrichment (6-mer frequency, TF over GST control) | 1.53 fold enrichment (6-mer frequency, TF over GST control)
CCTATT | 1.47 fold enrichment (6-mer frequency, TF over GST control) | 1.55 fold enrichment (6-mer frequency, TF over GST control) | 1.49 fold enrichment (6-mer frequency, TF over GST control) | 1.53 fold enrichment (6-mer frequency, TF over GST control) | 1.56 fold enrichment (6-mer frequency, TF over GST control) | 1.64 fold enrichment (6-mer frequency, TF over GST control) | 1.55 fold enrichment (6-mer frequency, TF over GST control) | 1.44 fold enrichment (6-mer frequency, TF over GST control) | 1.4 fold enrichment (6-mer frequency, TF over GST control)
TACCGA | 1.26 fold enrichment (6-mer frequency, TF over GST control) | 1.1 fold enrichment (6-mer frequency, TF over GST control) | 1.13 fold enrichment (6-mer frequency, TF over GST control) | 1.07 fold enrichment (6-mer frequency, TF over GST control) | 1.17 fold enrichment (6-mer frequency, TF over GST control) | 1.1 fold enrichment (6-mer frequency, TF over GST control) | 1.12 fold enrichment (6-mer frequency, TF over GST control) | 1.16 fold enrichment (6-mer frequency, TF over GST control) | 1.12 fold enrichment (6-mer frequency, TF over GST control)
CGATAG | 1.07 fold enrichment (6-mer frequency, TF over GST control) | 1.11 fold enrichment (6-mer frequency, TF over GST control) | 1.18 fold enrichment (6-mer frequency, TF over GST control) | 1.16 fold enrichment (6-mer frequency, TF over GST control) | 1.15 fold enrichment (6-mer frequency, TF over GST control) | 1.05 fold enrichment (6-mer frequency, TF over GST control) | 1.1 fold enrichment (6-mer frequency, TF over GST control) | 1.07 fold enrichment (6-mer frequency, TF over GST control) | 1.11 fold enrichment (6-mer frequency, TF over GST control)
